Results from PubChem BioAssay (NCATS).
Results filed as inconclusive are left out. Activity calls are given as the source filed them. Calls follow the shape of the dose curve; as a rule, active = well fitted inhibition curve with a large enough effect; inconclusive = small, poorly fitted or top-dose-only effect; inactive = flat fitted curve, though single readings scatter. Peptide text beside a SMILES is read from it.

The compounds below were run on ECU (assay: qHTS profiling for inhibitors of Plasmodium falciparum proliferation (AID 504749; also: nearly all actives have a fitted effect of over 60% in size;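 as to activity, negative = inhibition: 0% = DMSO vehicle and full inhibition = artemisinin control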)). Conditions: P. falciparum in erythrocytes, SYBR Green DNA, 72 h; series mostly up to 12.8 µM; activity, negative = inhibition: at the top concentration.
Procedure, shortened: (§1)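 Parasite proliferation within erythrocytes, 72 h exposure. Endpoint: SYBR Green I fluorescence after overnight lysis at room temperature. Controls: 0.29 uM artemisinin, DMSO.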
Potency is read from the fitted curve at half-maximal effect.

Compound	activity, negative = inhibition	Potency
CCC(C)C(=O)OC1CCC=C2C=CC(C)C(CCC3CC(O)CC(=O)O3)[C@@H]21 (some centres not stated)	-0.264% [at 28.7 µM] (inactive)	
C[C@]1(c2ccccc2)OC(C(=O)O)=CC1=O	0.808% [at 28.7 µM] (inactive)	
OCC1OC([S-])[C@H](O)C(O)C1O.[Au+] (some centres not stated)	-26.9% [at 28.7 µM] (inactive)	
COC(=O)N/N=C/C1=C[N+](=O)c2ccccc2[N+]1=O	-0.0278% [at 28.7 µM] (inactive)	
CN1CC(=O)N=C1N	5.42% [at 28.7 µM] (inactive)	
CNC1CC(N)[C@H](O)[C@@H](O[C@@H]2OC(CO)C3OC4(OC(C(N)CO)C(O)C(O)C4O)O[C@@H]3[C@H]2O)C1O (some centres not stated)	15.2% [at 28.7 µM] (inactive)	
COC1C=CO[C@@]2(C)Oc3c(C)c(O)c4c(O)c(c(C=NN5CCN(C)CC5)c(O)c4c3C2=O)NC(=O)/C(C)=C\C=CC(C)C(O)[C@@H](C)C(O)C(C)[C@H](OC(C)=O)C1C (some centres not stated)		282 nM (active)
CC(=O)N[C@@H]1C(O)OC(CO)C(O)C1O (some centres not stated)	8.42% [at 28.7 µM] (inactive)	
CCC(CCC(C)C1CCC2C3CC=C4CC(O)CC[C@@]4(C)C3CC[C@@]12C)C(C)C (some centres not stated)	1.92% [at 28.7 µM] (inactive)	
O=C1OC(CO)C(O)C(O)C1O (configuration not stated)	4.2% [at 28.7 µM] (inactive)	
COc1ccc(CC(N)C(=O)NC2C(CO)OC(n3cnc4c(N(C)C)ncnc43)C2O)cc1 (configuration not stated)		891 nM (active)
CCCC(=O)O[C@]1(C(=O)CO)CCC2[C@@H]3CCC4=CC(=O)CC[C@]4(C)C3C(O)C[C@]21C (some centres not stated)	5.45% [at 28.7 µM] (inactive)	
COC(=O)C(Cc1ccccc1)NC(=O)C(N)CC(=O)O (stereo not drawn) (H-Asp-Phe-OMe; configuration not given here)	22.7% [at 28.7 µM] (inactive)	
CC[C@@]12CCCN3CCc4c(n(c5ccccc45)[C@](O)(C(=O)OC)C1)C32 (some centres not stated)	-10.4% [at 28.7 µM] (inactive)	
CC1(C)SC2C(N3C(=O)C(c4ccccc4)NC3(C)C)C(=O)N2C1C(=O)O (configuration not stated)	9.07% [at 28.7 µM] (inactive)	
CC1CCC(C(C)C)C(=O)C1 (configuration not stated)	1.02% [at 28.7 µM] (inactive)	

Compound	activity, negative = inhibition	Potency
CC(=O)N[C@H](CC(C)C)C(=O)O	7.85% [at 28.7 µM] (inactive)	
CC(C)C1CCC(C(=O)NC(Cc2ccccc2)C(=O)O)CC1 (configuration not stated)	-5.14% [at 28.7 µM] (inactive)	
COc1ccc2cc(C(C)CO)ccc2c1 (configuration not stated)	9.82% [at 28.7 µM] (inactive)	
COc1ccc2cc1Oc1ccc(cc1)CC1c3c(cc4c(c3Oc3cc5c(cc3OC)CCN(C)C5C2)OCO4)CCN1C (configuration not stated)		8910 nM (active)
CNC1C(OC2C(O[C@@H]3C(O)C(O)[C@@H](N=C(N)N)C(O)C3N=C(N)N)OC(C)[C@@]2(O)CO)OC(CO)C(O)C1O (some centres not stated)	2.52% [at 28.7 µM] (inactive)	
CC1C2CCC3C4CC=C5CC(N(C)C)CC[C@@]5(C)C4CC[C@@]32CN1C (some centres not stated)	3.91% [at 28.7 µM] (inactive)	
C[C@]12C=CC(=O)C=C1CCC1C2C(O)C[C@]2(C)C1CC[C@]2(O)C(=O)CO (some centres not stated)	6.79% [at 28.7 µM] (inactive)	
COc1ccc2c(c1)N(C[C@@H](C)CN(C)C)c1ccccc1S2	-19.8% (inactive)	
CCOC(=O)C1=CC(OC(CC)CC)C(NC(C)=O)C(N)C1 (configuration not stated)	-9.79% [at 28.7 µM] (inactive)	
CN(C)CCc1c[nH]c2ccc(CC3COC(=O)N3)cc12 (configuration not stated)	0.294% [at 28.7 µM] (inactive)	
NCC1CCC(N)C(O[C@@H]2C(O)[C@H](O[C@H]3OC(CO)C(O)C(N)C3O)[C@@H](N)C[C@H]2N)O1 (some centres not stated)	1.94% [at 28.7 µM] (inactive)	
OCC1O[C@H](OC2C(CO)O[C@@](O)(CO)C2O)C(O)C(O)C1O (some centres not stated)	12.6% [at 28.7 µM] (inactive)	
CC1(C)OC2CO[C@]3(COS(N)(=O)=O)OC(C)(C)OC3C2O1 (some centres not stated)	4.86% [at 28.7 µM] (inactive)	
CC(=O)OC1CCC2C3CCc4cc(O)ccc4C3CCC12C (configuration not stated)	9.59% [at 28.7 µM] (inactive)	
CN(C)CCCOC1C(C(O)CO)OC2OC(C)(C)O[C@@H]21 (some centres not stated)	10.9% [at 28.7 µM] (inactive)	
COc1cc(C2c3cc4c(cc3C(O[C@@H]3OC5COC(c6cccs6)OC5C(O)C3O)C3COC(=O)C23)OCO4)cc(OC)c1O (some centres not stated)		2510 nM (active)

Each compound was assayed on FAB9 in the same assay as above. Conditions: P. falciparum in erythrocytes, SYBR Green DNA, 72 h; series mostly up to 12.8 µM; activity, negative = inhibition: at the top concentration.
Procedure, shortened: as §1

Compound	activity, negative = inhibition	Potency
CCC(C)C(=O)OC1CCC=C2C=CC(C)C(CCC3CC(O)CC(=O)O3)[C@@H]21 (some centres not stated)	6.95% [at 28.7 µM] (inactive)	
C[C@]1(c2ccccc2)OC(C(=O)O)=CC1=O	9.18% [at 28.7 µM] (inactive)	
OCC1OC([S-])[C@H](O)C(O)C1O.[Au+] (some centres not stated)	-1.5% [at 28.7 µM] (inactive)	
COC(=O)N/N=C/C1=C[N+](=O)c2ccccc2[N+]1=O	7.05% [at 28.7 µM] (inactive)	
CN1CC(=O)N=C1N	8.4% [at 28.7 µM] (inactive)	
CNC1CC(N)[C@H](O)[C@@H](O[C@@H]2OC(CO)C3OC4(OC(C(N)CO)C(O)C(O)C4O)O[C@@H]3[C@H]2O)C1O (some centres not stated)	5.28% [at 28.7 µM] (inactive)	
CC(=O)N[C@@H]1C(O)OC(CO)C(O)C1O (some centres not stated)	14.4% [at 28.7 µM] (inactive)	
CCC(CCC(C)C1CCC2C3CC=C4CC(O)CC[C@@]4(C)C3CC[C@@]12C)C(C)C (some centres not stated)	1.15% [at 28.7 µM] (inactive)	
O=C1OC(CO)C(O)C(O)C1O (configuration not stated)	9.98% [at 28.7 µM] (inactive)	
COc1ccc(CC(N)C(=O)NC2C(CO)OC(n3cnc4c(N(C)C)ncnc43)C2O)cc1 (configuration not stated)		1780 nM (active)
CCCC(=O)O[C@]1(C(=O)CO)CCC2[C@@H]3CCC4=CC(=O)CC[C@]4(C)C3C(O)C[C@]21C (some centres not stated)	2.02% [at 28.7 µM] (inactive)	
COC(=O)C(Cc1ccccc1)NC(=O)C(N)CC(=O)O (stereo not drawn) (H-Asp-Phe-OMe; configuration not given here)	2.77% [at 28.7 µM] (inactive)	
CC[C@@]12CCCN3CCc4c(n(c5ccccc45)[C@](O)(C(=O)OC)C1)C32 (some centres not stated)	7.52% [at 28.7 µM] (inactive)	
CC1(C)SC2C(N3C(=O)C(c4ccccc4)NC3(C)C)C(=O)N2C1C(=O)O (configuration not stated)	11.6% [at 28.7 µM] (inactive)	
CC1CCC(C(C)C)C(=O)C1 (configuration not stated)	10% [at 28.7 µM] (inactive)	
CC(=O)N[C@H](CC(C)C)C(=O)O	4.31% [at 28.7 µM] (inactive)	
CC(C)C1CCC(C(=O)NC(Cc2ccccc2)C(=O)O)CC1 (configuration not stated)	2.34% [at 28.7 µM] (inactive)	
COc1ccc2cc(C(C)CO)ccc2c1 (configuration not stated)	1.24% [at 28.7 µM] (inactive)	
CNC1C(OC2C(O[C@@H]3C(O)C(O)[C@@H](N=C(N)N)C(O)C3N=C(N)N)OC(C)[C@@]2(O)CO)OC(CO)C(O)C1O (some centres not stated)	11.6% [at 28.7 µM] (inactive)	
CC1C2CCC3C4CC=C5CC(N(C)C)CC[C@@]5(C)C4CC[C@@]32CN1C (some centres not stated)	5.41% [at 28.7 µM] (inactive)	
C[C@]12C=CC(=O)C=C1CCC1C2C(O)C[C@]2(C)C1CC[C@]2(O)C(=O)CO (some centres not stated)	5.71% [at 28.7 µM] (inactive)	
COc1ccc2c(c1)N(C[C@@H](C)CN(C)C)c1ccccc1S2	14.8% (inactive)	
CCOC(=O)C1=CC(OC(CC)CC)C(NC(C)=O)C(N)C1 (configuration not stated)	5.33% [at 28.7 µM] (inactive)	
CN(C)CCc1c[nH]c2ccc(CC3COC(=O)N3)cc12 (configuration not stated)	7.1% [at 28.7 µM] (inactive)	
NCC1CCC(N)C(O[C@@H]2C(O)[C@H](O[C@H]3OC(CO)C(O)C(N)C3O)[C@@H](N)C[C@H]2N)O1 (some centres not stated)	15.9% [at 28.7 µM] (inactive)	
OCC1O[C@H](OC2C(CO)O[C@@](O)(CO)C2O)C(O)C(O)C1O (some centres not stated)	-4.23% [at 28.7 µM] (inactive)	
CC1(C)OC2CO[C@]3(COS(N)(=O)=O)OC(C)(C)OC3C2O1 (some centres not stated)	9.67% [at 28.7 µM] (inactive)	
CC(=O)OC1CCC2C3CCc4cc(O)ccc4C3CCC12C (configuration not stated)	0.838% [at 28.7 µM] (inactive)	
CN(C)CCCOC1C(C(O)CO)OC2OC(C)(C)O[C@@H]21 (some centres not stated)	0.0521% [at 28.7 µM] (inactive)	
COc1cc(C2c3cc4c(cc3C(O[C@@H]3OC5COC(c6cccs6)OC5C(O)C3O)C3COC(=O)C23)OCO4)cc(OC)c1O (some centres not stated)		2240 nM (active)
